Experimental data taken from PubChem BioAssay (NCATS).
Unmarked numbers belong to inactive results. The call rests on the fitted dose curve; in most records, active means well fitted inhibition curve with a large enough effect; inconclusive means small, poorly fitted or top-dose-only effect; inactive means no such curve, though single readings can be large or run the other way.

Assay: qHTS assay for measurement of the activity of small molecule inhibitors on Zika virus induced Caspase-3 activity in human astrocytoma cells (AID 1224859);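 further: plate controls were ZIKV-infected untreated cells for no effect and uninfected cells for full effect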
Settings: SNB-19 ZIKV-induced caspase-3/7, luminescence, 6 h; series mostly up to 45.7 µM; activity change, negative = inhibition: at the top concentration
Description: National Center for Advancing Translational Sciences [NCATS]
Johns Hopkins University School of Medicine
Increase in the Caspase-3 activity indicates an activation of apoptosis cell death pathway caused by Zika virus infection in certain types of neuronal cells including human neural progenitor cells (hNPCs), astrocytes, and astrocytoma cell line (SNB-19). This cell-based caspase-3 activity assay measures the increased caspase-3 activity in the astrocytoma cell line (SNB-19) after a 6-hour Zika virus infection with a luminescence readout. A decrease in the luminescence signal in this assay by small molecule treatment indicates an inhibitory effect of that small molecule on the Zika virus induced caspase-3 activity that may correlate with its effect on reduction of Zika virus caused cell death.
The medium for SNB-19 cells is composed of RPMI 1640 (ATCC, Cat.# 30-2001), 10% fetal bovine serum (FBS) (GE healthcare Life Sciences, Cat.# SH30071.03), and 1% Pen/Strep (Gibco, Cat.# 15140-122). A Caspase-Glo 3/7 assay kit (catalog number G8092; Promega, Madison, WI) was used to detect caspase-3 activity induced by Zika virus infection in human cells. The reagent mixture was reconstituted as described in the protocol from the manufacturer. Polystyrene tissue culture treated and PDL coated white plates were obtained from Greiner Bio-One (Monroe, NC). Cells were seeded in 384- or 1536-well assay plates and cultured at 37 C with 5% CO2 for 16 to 20 hours. The typical cell seeding density in the 1536-well plate assay is 250 cells/well in 3ul medium for SNB-19 cells in tissue culture treated plates. Compounds were added to cells and incubated for one hour before addition of ZIKV solution to cells (2 FFU/cell). After incubation at 37 C with 5% CO2 for 6 hours, the reagent mixture of Caspase-Glo 3/7 assay kit was added to each well, followed by incubation at room temperature for 30 minutes. The luminescence intensity of the assay plates was measured using a ViewLux plate reader (PerkinElmer). Data were normalized by using the cell-containing wells without ZIKV as a negative control (0% induction of caspase 3/7 activity) and wells containing ZIKV infected cells (Caspase-3 activity induced) as a positive control (100% induction of caspase 3 activity). The percentage inhibitions of the increased Caspase-3 activity by small molecule inhibitors were then calculated.

| Compound | activity change, negative = inhibition |
| --- | --- |
| CC(NC(CCc1ccccc1)C(=O)O)C(=O)N1C(=O)N(C)CC1C(=O)O (stereo not given) | 3.74% |
| Cc1ccc2c(Cl)cc(Cl)c(O)c2n1 | -0.595% |
| O=C(O)c1cn(C2CC2)c2cc(Cl)c(F)cc2c1=O | 8.17% |
| CC(C)(C)c1nnc(NS(=O)(=O)c2ccccc2)s1 | 0.0997% |
| Nc1nnnn1-c1ccccc1 | -0.933% |
| Nc1c2ccccc2nc2ccccc12 | 2.91% |
| CCC(=O)O[C@H]1[C@H](O[C@@H]2[C@@H](C)[C@H](O[C@H]3C[C@@](C)(OC)[C@@H](O)[C@H](C)O3)[C@@H](C)C(=O)O[C@H](CC)[C@@](C)(O)[C@H](O)[C@@H](C)C(=O)[C@H](C)C[C@@]2(C)O)O[C@H](C)C[C@@H]1N(C)C | 7.74% |
| CO/N=C(/C(=O)N[C@@H]1C(=O)N2C(C(=O)[O-])=C(C[n+]3ccn4ncccc43)CS[C@H]12)c1nsc(N)n1 | -7.09% |
| Cc1ccc(C(=O)C(=O)O)cc1C | -5.65% |
| CCCC(=O)O[C@]1(C(=O)CCl)[C@@H](C)C[C@H]2[C@@H]3CCC4=CC(=O)C=C[C@]4(C)[C@@]3(F)C(=O)C[C@@]21C | -15.6% |
| Cc1cc(=O)oc2cc(O[C@@H]3SC[C@@H](O)[C@H](O)[C@H]3O)ccc12 | 6.15% |
| O=C1NC(=O)/C(=C/c2ccc3c(c2)OC(F)(F)O3)S1 | -4.07% |
| O=C(CS(=O)Cc1ccco1)NC/C=C\COc1cc(CN2CCCCC2)ccn1 (stereo not given) | 4.56% |
| CSCC[C@H](NC(=O)[C@H](Cc1c[nH]c2ccccc12)NC(=O)CCNC(=O)OC(C)(C)C)C(=O)N[C@@H](CC(=O)O)C(=O)N[C@@H](Cc1ccccc1)C(N)=O | -5.27% |
| Clc1ccc2c(c1)N=C(N1CCNCC1)c1ccccc1N2 | -6.03% |
| O=C(O)c1[nH]n(-c2ccc(S(=O)(=O)O)cc2)c(=O)c1N=Nc1ccc(S(=O)(=O)O)cc1 | 1.81% |
| CO/N=C(/C(=O)N[C@@H]1C(=O)N2C(C(=O)O)=C(Cn3nnc(C)n3)CS[C@H]12)c1csc(N)n1 | 0.716% |
| C[N+](C)(C)CCO | -13.3% |
| CC(C)NCCCC1(C(N)=O)c2ccccc2-c2ccccc21 | 31.2% |
| Cc1c(N)cccc1C(F)(F)F | 13.4% |

| Compound | activity change, negative = inhibition |
| --- | --- |
| O=C(c1ccco1)N1CCNCC1 | -0.022% |
| CCN(CC)CC(=O)Nc1c(C)cccc1C(=O)OC | -5.06% |
| O=C1CC2(CCCC2)CC(=O)N1CCNCC1COc2ccccc2O1 (stereo not given) | 6.15% |
| O=C1OC2(c3ccccc31)c1cc(I)c(O)c(I)c1Oc1c2cc(I)c(O)c1I | -7.42% |
| OCCOCCN1CCN(C(c2ccccc2)c2ccc(Cl)cc2)CC1 (stereo not given) | -0.313% |
| CCOc1ccccc1OCC1CNCCO1 (stereo not given) | -6.14% |
| COCCc1ccccn1 | 33.8% |
| CCc1cc(S(=O)(=O)O)c2cc(C(C)C)cccc1-2 | -8.63% |
| CC(C)(C)c1ccc(C(=O)CCCCl)cc1 | -6.99% |
| CCC(C(=O)OCCN1CCOC(c2ccccc2)C1C)c1ccccc1 (stereo not given) | 22.5% |
| CCN(CC)CCN | -8.17% |
| CC(C)OP(=O)(CP(=O)(OC(C)C)OC(C)C)OC(C)C | 2.53% |
| NCC(=O)O | 14% [at 20.5 µM] |
| O=C(O)c1ccccc1Nc1cc(Cl)ccc1C(=O)O | -8.63% [at 20.5 µM] |
| COCCOCC(OC)OC | 7.86% |
| COc1cc(C(=O)NC2CCCNC2)cc(OC)c1OC (stereo not given) | 7.19% |
| COC(=O)[C@H]1[C@H]2C[C@@H]3c4[nH]c5cc(OC)ccc5c4CCN3C[C@H]2C[C@@H](OC(=O)/C=C/c2ccc(O)c(OC)c2)[C@@H]1OC | -12.1% |
| CCC1(c2cnc[nH]2)Cc2ccccc2C1 | -3.94% |
| CN(C)c1cc2c(Nc3ccc4c(cnn4Cc4ccccc4)c3)ncnc2cn1 | 27.1% |
| O=C1NC2CCCCN2C12CCN(CCCN1c3ccccc3CCc3ccc(Cl)cc31)CC2 (stereo not given) | -0.0446% |
